“And” between values parts separate entries of the source, which are not always exact repeats. Identical values can stand only once. The whole screen tested about 5,500 compounds, of which about 2,000 (36%) were called active. About 18% were inconclusive and are not listed. Cut-off read from the data, not from the text of the source: active = normalized growth mostly below about 0.91 (no sharp cut-off); inconclusive = no clear call, values can overlap the other calls; inactive = mostly above about 0.92. The list shows a part of the results.
Test: chemical genetic growth profiling, strain panel (AID 1159580);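 note: tested at 20 µM; growth read once vehicle control cultures reached saturation at 30 °C; 1 = growth at the plate median or of vehicle wells; lower values mean less growth of the strain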
Conditions: S. cerevisiae deletion strains, growth OD

Measured: normalized growth

CNc1ccccc1C(=O)N1CCc2c([nH]c3ccccc23)C1=O
inactive: locus YAL021C, strain ccr4, hits give low values 0.962 | locus YAL026C, strain drs2, hits give low values 1 | locus YAL030W, strain snc1, hits give low values 0.995 | locus YBL061C, strain skt5, hits give low values 1 | locus YBR009C, strain hhf1, hits give low values 0.981 | locus YBR021W, strain FUR4, hits give low values 0.954 | locus YBR023C, strain chs3, hits give low values 1 | locus YBR171W, strain sec66, hits give low values 0.991 | locus YBR229C, strain ROT2, hits give low values 1.01 | locus YBR231C, strain swc5, hits give low values 0.996 | locus YBR279W, strain paf1, hits give low values 0.992 | locus YCL011C, strain gbp2, hits give low values 0.983 | locus YCL016C, strain dcc1, hits give low values 0.981 | locus YCL029C, strain bik1, hits give low values 0.996 | locus YCL069W, strain vba3, hits give low values 0.987 | locus YCR088W, strain abp1, hits give low values 1 | locus YDL005C, strain med2, hits give low values 0.997 | locus YDL035C, strain GPR1, hits give low values 0.995 | locus YDL040C, strain nat1, hits give low values 0.99 | locus YDL074C, strain BRE1, hits give low values 0.976 | locus YDL101C, strain DUN1, hits give low values 1.02 | locus YDL185W, strain tfp1, hits give low values 0.996 | locus YDL192W, strain arf1, hits give low values 0.975 | locus YDR001C, strain nth1, hits give low values 0.98 | locus YDR069C, strain doa4, hits give low values 0.966 | locus YDR101C, strain arx1, hits give low values 0.964 | locus YDR137W, strain rgp1, hits give low values 0.991 | locus YDR159W, strain sac3, hits give low values 1.03 | locus YDR162C, strain NBP2, hits give low values 1.01 | locus YDR195W, strain ref2 1.01 | locus YDR297W, strain sur2, hits give low values 1 | locus YDR318W, strain mcm21, hits give low values 0.997 | locus YDR334W, strain swr1, hits give low values 0.991 | locus YDR335W, strain msn5, hits give low values 0.996 | locus YDR388W, hits give low values 0.979 | locus YDR392W, strain spt3, hits give low values 0.908 | locus YDR502C, strain sam2, hits give low values 0.967 | locus YEL003W, strain gim4, hits give low values 0.987 | locus YEL037C, strain rad23, hits give low values 0.992 | locus YEL061C, strain CIN8 (second series), hits give low values 0.989 | locus YEL061C, strain CIN8, hits give low values 1.01 | locus YER015W, strain faa2, hits give low values 0.992 | locus YER016W, strain bim1, hits give low values 0.985 | locus YER110C, hits give low values 0.986 | locus YER111C, strain swi4, hits give low values 1 | locus YER155C, strain BEM2 (second series), hits give low values 1.01 | locus YER155C, strain BEM2, hits give low values 0.997 | locus YER167W, strain BCK2, hits give low values 1 | locus YFR010W, strain ubp6, hits give low values 0.965 | locus YGL078C, strain dbp3, hits give low values 0.971 | locus YGL086W, strain mad1, hits give low values 0.964 | locus YGL167C, strain pmr1, hits give low values 0.98 | locus YGL173C, strain kem1, hits give low values 0.997 | locus YGL227W, strain vid30, hits give low values 1 | locus YGL240W, strain doc1, hits give low values 1 | locus YGL248W, strain PDE1, hits give low values 1.02 | locus YGL253W, strain hxk2, hits give low values 0.989 | locus YGR078C, strain PAC10, hits give low values 1.01 | locus YGR135W, strain pre9, hits give low values 1 | locus YGR229C, strain SMI1, hits give low values 1 | locus YGR252W, strain gcn5, hits give low values 0.924 | locus YHR013C, strain ard1, hits give low values 0.958 | locus YHR027C, strain rpn1, hits give low values 0.991 | locus YHR030C, strain SLT2, hits give low values 1.01 and 0.995 | locus YHR079C, strain IRE1 (second series), hits give low values 0.981 | locus YHR079C, strain IRE1, hits give low values 0.986 | locus YHR094C, strain hxt1, hits give low values 0.984 | locus YHR129C, strain ARP1, hits give low values 1.01 | locus YHR142W, strain chs7, hits give low values 0.975 | locus YHR200W, strain rpn10, hits give low values 0.987 | locus YIL066C, strain RNR3, hits give low values 1.01 | locus YIL073C, strain SPO22, hits give low values 0.957 | locus YIL125W, strain kgd1, hits give low values 0.968 | locus YIR030C, strain dcg1, hits give low values 0.975 | locus YJL092W, strain hpr5, hits give low values 0.991 | locus YJL095W, strain BCK1 (second series), hits give low values 1.01 | locus YJL095W, strain BCK1, hits give low values 1.01 and 1.06 | locus YJL115W, strain asf1, hits give low values 0.976 | locus YJL129C, strain trk1, hits give low values 0.982 | locus YJL134W, strain LCB3, hits give low values 1.01 | locus YJL154C, strain vps35, hits give low values 0.989 | locus YJL164C, strain tpk1, hits give low values 0.963 | locus YJL166W, strain qcr8, hits give low values 0.992 | locus YJL168C, strain set2, hits give low values 0.989 | locus YJL187C, strain SWE1 (second series), hits give low values 1 | locus YJL187C, strain SWE1, hits give low values 0.981 | locus YJR043C, strain POL32, hits give low values 0.986 | locus YJR066W, strain TOR1, hits give low values 0.94 | locus YJR075W, strain HOC1, hits give low values 1 | locus YKL009W, strain mrt4, hits give low values 0.949 | locus YKL068W, hits give low values 1 | locus YKL085W, strain MDH1 (second series), hits give low values 0.994 | locus YKL085W, strain MDH1, hits give low values 0.994 | locus YKL160W, strain elf1, hits give low values 0.973 | locus YKR001C, strain vps1, hits give low values 0.941 | locus YKR026C, strain gcn3, hits give low values 1.01 | locus YKR091W, strain srl3, hits give low values 0.989 | locus YLL001W, strain dnm1, hits give low values 0.982 | locus YLL026W, hits give low values 1 | locus YLL041C, strain sdh2, hits give low values 1 | locus YLR027C, strain aat2, hits give low values 0.995 | locus YLR039C, strain RIC1, hits give low values 0.812 | locus YLR058C, strain SHM2, hits give low values 1.01 | locus YLR102C, strain apc9, hits give low values 0.977 | locus YLR113W, strain HOG1, hits give low values 1.1 | locus YLR221C, strain rsa3, hits give low values 1.01 | locus YLR258W, strain gsy2, hits give low values 0.993 | locus YLR262C, strain YPT6 (second series), hits give low values 0.975 | locus YLR262C, strain YPT6, hits give low values 0.823 | locus YLR268W, strain sec22, hits give low values 0.954 | locus YLR320W, strain mms22, hits give low values 1 | locus YLR330W, strain CHS5, hits give low values 1.01 | locus YLR342W, strain FKS1 (second series), hits give low values 0.998 | locus YLR342W, strain FKS1, hits give low values 0.991 | locus YLR357W, strain rsc2, hits give low values 0.973 | locus YLR370C, strain arc18, hits give low values 0.998 | locus YLR371W, strain rom2, hits give low values 0.986 | locus YLR384C, strain iki3, hits give low values 1.02 | locus YLR418C, strain cdc73, hits give low values 0.917 | locus YML016C, strain PPZ1, hits give low values 1.02 | locus YML032C, strain rad52, hits give low values 0.989 | locus YML120C, strain ndi1, hits give low values 0.983 | locus YML124C, strain tub3, hits give low values 0.985 | locus YMR058W, strain fet3, hits give low values 0.994 | locus YMR078C, strain ctf18, hits give low values 0.986 | locus YMR125W, strain sto1, hits give low values 0.965 | locus YMR129W, hits give low values 0.988 | locus YMR205C, strain PFK2, hits give low values 0.984 | locus YMR223W, strain ubp8, hits give low values 1 | locus YMR231W, strain pep5, hits give low values 0.999 | locus YMR263W, strain SAP30, hits give low values 1.01 | locus YMR307W, strain GAS1, hits give low values 0.949 | locus YNL067W, strain RPL9B, hits give low values 1.01 | locus YNL071W, strain lat1, hits give low values 0.993 | locus YNL153C, strain GIM3, hits give low values 1.01 | locus YNL183C, strain NPR1, hits give low values 1.01 | locus YNL209W, strain ssb2, hits give low values 0.985 | locus YNL233W, strain BNI4, hits give low values 0.996 | locus YNL248C, strain rpa49, hits give low values 0.986 | locus YNL250W, strain rad50, hits give low values 1 | locus YNL271C, strain bni1, hits give low values 0.989 | locus YNL298W, strain CLA4, hits give low values 0.977 | locus YNL307C, strain MCK1, hits give low values 0.985 | locus YNL322C, strain KRE1 (second series), hits give low values 1 | locus YNL322C, strain KRE1, hits give low values 1.01 | locus YNR049C, strain mso1, hits give low values 0.989 | locus YNR052C, strain pop2, hits give low values 1.02 | locus YOL006C, strain TOP1, hits give low values 0.974 | locus YOL012C, strain htz1 0.736 | locus YOL147C, strain pex11, hits give low values 0.979 | locus YOR001W, strain rrp6, hits give low values 1.01 | locus YOR061W, strain CKA2, hits give low values 1.01 | locus YOR069W, strain VPS5, hits give low values 1.01 | locus YOR070C, strain gyp1, hits give low values 0.985 | locus YOR080W, strain dia2, hits give low values 1 | locus YOR083W, strain WHI5, hits give low values 0.967 | locus YOR106W, strain vam3, hits give low values 0.924 | locus YOR136W, strain idh2, hits give low values 0.974 | locus YOR144C, strain elg1, hits give low values 0.979 | locus YOR184W, strain ser1, hits give low values 0.979 | locus YOR231W, strain MKK1, hits give low values 1.01 | locus YOR265W, strain rbl2, hits give low values 1 | locus YOR270C, strain vph1, hits give low values 0.979 | locus YOR290C, strain snf2, hits give low values 0.944 | locus YOR316C, strain cot1, hits give low values 0.982 | locus YPL051W, strain arl3, hits give low values 0.982 | locus YPL055C, strain LGE1, hits give low values 0.991 | locus YPL078C, strain atp4, hits give low values 0.973 | locus YPL106C, strain sse1, hits give low values 0.997 | locus YPL240C, strain hsp82, hits give low values 0.986 | locus YPL241C, strain CIN2, hits give low values 1 | locus YPL256C, strain CLN2, hits give low values 1 | locus YPR119W, strain clb2, hits give low values 0.978 | locus YPR141C, strain kar3, hits give low values 0.994 | locus YPR163C, strain tif3, hits give low values 0.99 | locus YPR167C, strain met16, hits give low values 0.989 | strain wtn01, hits give low values 0.961
